Common to all, as to assay: DAPPL (digital affinity profiling via proximity ligation, sequencing); 10 mM Tris-HCl pH 7.5, 50 mM NaCl, 1 mM DTT, 4% glycerol, room temperature, 30 min; GST-TFs on glutathione beads, 16-mer random dsDNA library, 0.1% formaldehyde crosslink after washing; high values mean tight binding
In experiment [1] the target is T1, FEV (Homo sapiens, UniProt Q99581 1-238).
T1 sequence: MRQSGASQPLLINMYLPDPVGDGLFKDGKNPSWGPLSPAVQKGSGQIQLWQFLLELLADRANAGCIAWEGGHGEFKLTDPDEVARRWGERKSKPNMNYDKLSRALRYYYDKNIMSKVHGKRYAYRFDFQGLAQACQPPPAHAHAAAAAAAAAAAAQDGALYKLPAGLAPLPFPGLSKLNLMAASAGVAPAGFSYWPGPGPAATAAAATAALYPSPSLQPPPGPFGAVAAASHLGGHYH
Particulars: protein: recombinant; tags: N-terminal GST; dsDNA, one strand shown. In outline: (§1)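 After expression in yeast as GST fusions, human transcription factors were bound to glutathione beads, DNA-barcoded and mixed with a tag-only sample. The pools were incubated with 200 nmole of a 16-mer random double-stranded DNA library in Tris/NaCl/DTT/glycerol buffer (30 min, room temperature), washed and crosslinked with 0.1% formaldehyde. Proximity ligation with BsaI/T4 ligase ran for 1 h at 37 °C, before PCR amplification and sequencing on an Illumina NextSeq500. Binding signal is a hexamer's read frequency for a factor divided by its frequency for the tag-only sample.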

The target of experiment [2] is ETV5 (Homo sapiens, UniProt P41161 1-510). Particulars: protein: recombinant; tags: N-terminal GST; dsDNA, one strand shown. Put shortly: as §1
Sequence of ETV5 (P41161 whole entry): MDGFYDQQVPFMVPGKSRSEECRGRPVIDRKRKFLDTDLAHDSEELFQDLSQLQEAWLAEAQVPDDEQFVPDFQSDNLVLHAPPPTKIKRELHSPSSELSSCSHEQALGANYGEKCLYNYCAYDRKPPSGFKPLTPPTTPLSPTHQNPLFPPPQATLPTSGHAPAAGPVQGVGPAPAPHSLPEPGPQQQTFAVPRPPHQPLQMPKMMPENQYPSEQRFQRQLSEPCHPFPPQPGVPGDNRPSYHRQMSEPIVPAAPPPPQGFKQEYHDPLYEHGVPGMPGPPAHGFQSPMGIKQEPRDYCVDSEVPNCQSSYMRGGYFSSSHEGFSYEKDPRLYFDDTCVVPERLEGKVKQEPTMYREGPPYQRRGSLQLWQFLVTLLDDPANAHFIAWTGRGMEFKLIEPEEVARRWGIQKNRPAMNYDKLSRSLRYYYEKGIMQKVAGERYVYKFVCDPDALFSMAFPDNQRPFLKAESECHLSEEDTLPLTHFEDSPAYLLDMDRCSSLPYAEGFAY
Experiment [3] addresses HSF1 (Homo sapiens, UniProt Q00613 1-529). The conditions noted are these: protein: recombinant; tags: N-terminal GST; chain copies: 3; dsDNA, one strand shown. In outline: as §1
For experiment [4], the target named is T2, SPIC (Homo sapiens, UniProt Q8N5J4 1-248).
T2 sequence: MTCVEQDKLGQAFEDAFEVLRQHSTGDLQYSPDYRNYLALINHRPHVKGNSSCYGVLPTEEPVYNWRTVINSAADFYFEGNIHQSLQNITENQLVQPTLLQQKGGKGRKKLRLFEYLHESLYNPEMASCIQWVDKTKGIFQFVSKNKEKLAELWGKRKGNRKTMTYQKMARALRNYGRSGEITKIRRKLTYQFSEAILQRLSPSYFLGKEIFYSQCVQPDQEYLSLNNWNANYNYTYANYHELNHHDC
The conditions noted are these: protein: recombinant; tags: N-terminal GST; dsDNA, one strand shown. In outline:
as §1

The target of experiment [5] is ELF4 (Homo sapiens, UniProt Q99607 1-663). Particulars: protein: recombinant; tags: N-terminal GST; dsDNA, one strand shown. Put shortly: as §1
Sequence of ELF4 (Q99607 whole entry): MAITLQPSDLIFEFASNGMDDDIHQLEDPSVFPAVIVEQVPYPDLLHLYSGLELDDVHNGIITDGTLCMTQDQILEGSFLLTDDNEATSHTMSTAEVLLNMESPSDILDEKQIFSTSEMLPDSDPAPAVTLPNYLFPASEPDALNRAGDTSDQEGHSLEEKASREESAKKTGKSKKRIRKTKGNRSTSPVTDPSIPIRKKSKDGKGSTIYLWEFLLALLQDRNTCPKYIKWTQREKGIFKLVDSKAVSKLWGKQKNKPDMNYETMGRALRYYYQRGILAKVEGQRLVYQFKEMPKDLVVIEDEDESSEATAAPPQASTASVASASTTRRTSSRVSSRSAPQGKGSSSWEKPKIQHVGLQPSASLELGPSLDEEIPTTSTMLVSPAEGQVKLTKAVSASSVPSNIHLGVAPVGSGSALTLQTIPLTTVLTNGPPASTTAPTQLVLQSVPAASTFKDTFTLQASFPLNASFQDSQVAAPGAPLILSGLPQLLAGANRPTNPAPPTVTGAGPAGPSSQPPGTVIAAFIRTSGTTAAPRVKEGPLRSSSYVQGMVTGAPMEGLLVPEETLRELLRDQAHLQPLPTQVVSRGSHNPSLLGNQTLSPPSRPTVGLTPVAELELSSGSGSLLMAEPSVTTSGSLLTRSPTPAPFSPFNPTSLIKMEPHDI
The target of experiment [6] is T3, ELK4 (Homo sapiens, UniProt P28324-2 1-405).
T3 sequence: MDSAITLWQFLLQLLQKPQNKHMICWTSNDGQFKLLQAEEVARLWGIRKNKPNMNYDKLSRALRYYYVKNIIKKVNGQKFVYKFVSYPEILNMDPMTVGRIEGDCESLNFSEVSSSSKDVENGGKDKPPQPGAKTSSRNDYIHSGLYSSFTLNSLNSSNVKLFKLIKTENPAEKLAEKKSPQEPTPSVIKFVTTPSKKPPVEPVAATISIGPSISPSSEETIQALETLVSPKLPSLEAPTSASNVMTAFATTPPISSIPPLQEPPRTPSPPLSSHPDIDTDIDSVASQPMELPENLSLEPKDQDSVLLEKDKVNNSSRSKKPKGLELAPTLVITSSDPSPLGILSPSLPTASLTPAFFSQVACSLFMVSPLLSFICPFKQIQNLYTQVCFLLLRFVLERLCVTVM
Particulars: protein: recombinant; tags: N-terminal GST; dsDNA, one strand shown. In outline: as §1

In experiment [7] the target is T4, ETV2 (Homo sapiens, UniProt O00321 1-342).
T4 sequence: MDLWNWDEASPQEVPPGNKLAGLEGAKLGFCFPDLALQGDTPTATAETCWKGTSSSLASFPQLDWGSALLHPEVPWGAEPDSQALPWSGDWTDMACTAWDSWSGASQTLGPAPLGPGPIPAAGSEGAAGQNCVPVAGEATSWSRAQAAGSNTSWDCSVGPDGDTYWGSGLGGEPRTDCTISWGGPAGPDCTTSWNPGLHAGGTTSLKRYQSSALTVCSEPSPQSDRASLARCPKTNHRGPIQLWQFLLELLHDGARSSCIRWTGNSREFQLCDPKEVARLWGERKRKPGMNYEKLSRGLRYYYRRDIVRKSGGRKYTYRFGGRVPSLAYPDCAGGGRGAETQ
The conditions noted are these: protein: recombinant; tags: N-terminal GST; dsDNA, one strand shown. Put shortly:
as §1

Experiment [8] concerns the target T5, ELF3 (Homo sapiens, UniProt P78545 1-371).
T5 sequence: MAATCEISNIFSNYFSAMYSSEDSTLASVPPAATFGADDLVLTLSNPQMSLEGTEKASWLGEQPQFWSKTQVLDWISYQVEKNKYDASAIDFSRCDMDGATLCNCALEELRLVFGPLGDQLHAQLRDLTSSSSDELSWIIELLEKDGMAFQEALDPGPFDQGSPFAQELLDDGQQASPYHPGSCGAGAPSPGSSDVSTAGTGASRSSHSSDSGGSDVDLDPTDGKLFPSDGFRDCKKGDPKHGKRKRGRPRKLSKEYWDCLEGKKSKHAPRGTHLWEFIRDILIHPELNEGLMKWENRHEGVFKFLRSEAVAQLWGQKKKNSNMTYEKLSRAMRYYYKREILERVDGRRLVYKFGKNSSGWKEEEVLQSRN
The conditions noted are these: protein: recombinant; tags: N-terminal GST; dsDNA, one strand shown. In outline:
as §1

For experiment [9], the target named is CRX (Homo sapiens, UniProt O43186 1-299). The conditions noted are these: protein: recombinant; tags: N-terminal GST; dsDNA, one strand shown. In outline:
as §1

Experiment [10] has as its target ETV1 (Homo sapiens, UniProt P50549 1-477). The conditions noted are these: protein: recombinant; tags: N-terminal GST; dsDNA, one strand shown. In outline: as §1
Experiment [11] concerns the target T6, ERF (Homo sapiens, UniProt P50548 1-548).
T6 sequence: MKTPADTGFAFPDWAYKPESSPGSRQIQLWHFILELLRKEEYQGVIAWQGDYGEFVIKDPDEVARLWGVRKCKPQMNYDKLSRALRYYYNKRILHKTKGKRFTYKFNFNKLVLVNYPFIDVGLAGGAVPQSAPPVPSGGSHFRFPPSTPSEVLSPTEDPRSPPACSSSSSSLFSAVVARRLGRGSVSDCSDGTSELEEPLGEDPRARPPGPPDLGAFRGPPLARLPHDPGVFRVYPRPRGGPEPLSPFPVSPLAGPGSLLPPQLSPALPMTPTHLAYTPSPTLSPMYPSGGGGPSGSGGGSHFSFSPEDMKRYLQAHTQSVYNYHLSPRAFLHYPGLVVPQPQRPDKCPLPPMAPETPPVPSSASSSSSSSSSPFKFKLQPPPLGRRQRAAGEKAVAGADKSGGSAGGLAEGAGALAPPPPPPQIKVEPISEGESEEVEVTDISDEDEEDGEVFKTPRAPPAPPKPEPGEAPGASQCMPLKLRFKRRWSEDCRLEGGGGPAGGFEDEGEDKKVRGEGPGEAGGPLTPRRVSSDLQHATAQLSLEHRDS
Particulars: protein: recombinant; tags: N-terminal GST; dsDNA, one strand shown. Put shortly:
as §1

The target of experiment [12] is T7, ETV3L (Homo sapiens, UniProt Q6ZN32 1-361).
T7 sequence: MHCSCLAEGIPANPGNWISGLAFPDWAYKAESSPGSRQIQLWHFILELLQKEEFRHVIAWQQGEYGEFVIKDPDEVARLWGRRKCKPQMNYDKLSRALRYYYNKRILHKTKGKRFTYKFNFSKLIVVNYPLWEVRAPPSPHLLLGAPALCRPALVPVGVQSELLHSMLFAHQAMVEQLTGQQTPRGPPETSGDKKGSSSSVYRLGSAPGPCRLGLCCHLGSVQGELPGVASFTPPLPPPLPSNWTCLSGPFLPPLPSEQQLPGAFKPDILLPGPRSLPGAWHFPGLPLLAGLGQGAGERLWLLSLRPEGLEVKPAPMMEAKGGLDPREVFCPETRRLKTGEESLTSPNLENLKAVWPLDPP
Particulars: protein: recombinant; tags: N-terminal GST; dsDNA, one strand shown. Put shortly:
as §1

The target in experiment [13] is T8, ETS2 (Homo sapiens, UniProt P15036 1-469).
T8 sequence: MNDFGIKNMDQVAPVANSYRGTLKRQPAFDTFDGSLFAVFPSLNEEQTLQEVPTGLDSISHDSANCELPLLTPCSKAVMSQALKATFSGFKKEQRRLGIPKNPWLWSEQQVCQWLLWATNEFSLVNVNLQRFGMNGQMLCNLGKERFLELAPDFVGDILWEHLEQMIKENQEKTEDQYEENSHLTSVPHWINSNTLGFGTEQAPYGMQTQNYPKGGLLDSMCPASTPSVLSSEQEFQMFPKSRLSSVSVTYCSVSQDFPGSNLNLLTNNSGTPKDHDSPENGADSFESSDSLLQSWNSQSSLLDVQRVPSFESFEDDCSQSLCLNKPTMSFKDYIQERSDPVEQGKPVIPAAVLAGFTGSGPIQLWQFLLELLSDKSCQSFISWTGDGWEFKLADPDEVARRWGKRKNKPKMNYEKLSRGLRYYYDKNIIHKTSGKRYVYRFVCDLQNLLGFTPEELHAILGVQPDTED
The conditions noted are these: protein: recombinant; tags: N-terminal GST; dsDNA, one strand shown. Put shortly:
as §1

The target of experiment [14] is T9, SPDEF (Homo sapiens, UniProt O95238 1-335).
T9 sequence: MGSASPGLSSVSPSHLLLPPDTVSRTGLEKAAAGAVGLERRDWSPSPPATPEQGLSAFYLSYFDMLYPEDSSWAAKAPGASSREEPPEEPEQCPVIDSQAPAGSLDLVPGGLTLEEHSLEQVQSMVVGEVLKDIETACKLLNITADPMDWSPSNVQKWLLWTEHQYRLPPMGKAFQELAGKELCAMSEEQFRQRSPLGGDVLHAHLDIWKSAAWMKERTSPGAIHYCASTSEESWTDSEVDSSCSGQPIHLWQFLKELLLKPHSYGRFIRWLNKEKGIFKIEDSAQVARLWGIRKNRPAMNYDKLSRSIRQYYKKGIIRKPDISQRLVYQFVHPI
Particulars: protein: recombinant; tags: N-terminal GST; dsDNA, one strand shown. In outline: as §1

The target of experiment [15] is T10, ETV7 (Homo sapiens, UniProt Q9Y603 1-341).
T10 sequence: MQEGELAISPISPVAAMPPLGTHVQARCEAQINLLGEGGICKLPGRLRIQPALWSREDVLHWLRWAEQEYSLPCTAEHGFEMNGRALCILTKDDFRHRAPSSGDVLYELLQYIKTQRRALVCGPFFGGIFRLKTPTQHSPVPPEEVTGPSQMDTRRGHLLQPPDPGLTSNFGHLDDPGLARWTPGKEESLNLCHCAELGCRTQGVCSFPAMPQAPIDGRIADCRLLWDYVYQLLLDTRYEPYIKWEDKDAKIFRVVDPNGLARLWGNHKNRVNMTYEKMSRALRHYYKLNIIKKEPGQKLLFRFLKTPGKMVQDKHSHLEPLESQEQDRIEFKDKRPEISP
The conditions noted are these: protein: recombinant; tags: N-terminal GST; dsDNA, one strand shown. In outline:
as §1

The target in experiment [16] is T11, ELF5 (Homo sapiens, UniProt Q9UKW6-2 1-255).
T11 sequence: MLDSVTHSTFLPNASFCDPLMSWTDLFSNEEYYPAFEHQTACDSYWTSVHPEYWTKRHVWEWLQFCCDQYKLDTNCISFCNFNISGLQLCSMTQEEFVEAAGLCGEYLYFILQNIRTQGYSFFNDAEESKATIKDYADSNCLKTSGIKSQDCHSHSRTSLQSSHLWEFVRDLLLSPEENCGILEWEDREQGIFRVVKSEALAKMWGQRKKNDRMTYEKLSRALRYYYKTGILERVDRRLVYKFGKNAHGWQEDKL
Particulars: protein: recombinant; tags: N-terminal GST; dsDNA, one strand shown. Put shortly: as §1

In experiment [17] the target is T12, ETV3 (Homo sapiens, UniProt P41162-2 1-143).
T12 sequence: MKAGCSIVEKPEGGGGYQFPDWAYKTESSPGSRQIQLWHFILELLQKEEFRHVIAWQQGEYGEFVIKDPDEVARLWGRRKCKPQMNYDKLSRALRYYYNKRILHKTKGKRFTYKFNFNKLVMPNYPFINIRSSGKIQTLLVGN
Particulars: protein: recombinant; tags: N-terminal GST; dsDNA, one strand shown. Put shortly:
as §1

Experiment [18] addresses ETV6 (Homo sapiens, UniProt P41212 1-452). The conditions noted are these: protein: recombinant; tags: N-terminal GST; dsDNA, one strand shown. Put shortly: as §1

Sequence of ETV1 (P50549 whole entry): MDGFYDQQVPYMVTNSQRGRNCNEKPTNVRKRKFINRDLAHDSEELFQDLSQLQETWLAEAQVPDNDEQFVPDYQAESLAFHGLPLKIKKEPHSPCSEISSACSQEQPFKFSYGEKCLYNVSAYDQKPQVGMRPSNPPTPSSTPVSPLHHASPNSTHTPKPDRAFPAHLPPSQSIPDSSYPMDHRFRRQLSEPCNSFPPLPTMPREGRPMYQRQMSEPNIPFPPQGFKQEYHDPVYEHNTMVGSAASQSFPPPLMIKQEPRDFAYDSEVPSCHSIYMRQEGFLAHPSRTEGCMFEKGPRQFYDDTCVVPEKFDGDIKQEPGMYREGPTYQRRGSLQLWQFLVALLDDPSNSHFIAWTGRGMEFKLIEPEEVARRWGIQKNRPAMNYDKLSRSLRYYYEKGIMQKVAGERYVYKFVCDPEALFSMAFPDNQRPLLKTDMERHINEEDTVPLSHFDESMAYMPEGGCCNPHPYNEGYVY
Sequence of HSF1 (Q00613 whole entry): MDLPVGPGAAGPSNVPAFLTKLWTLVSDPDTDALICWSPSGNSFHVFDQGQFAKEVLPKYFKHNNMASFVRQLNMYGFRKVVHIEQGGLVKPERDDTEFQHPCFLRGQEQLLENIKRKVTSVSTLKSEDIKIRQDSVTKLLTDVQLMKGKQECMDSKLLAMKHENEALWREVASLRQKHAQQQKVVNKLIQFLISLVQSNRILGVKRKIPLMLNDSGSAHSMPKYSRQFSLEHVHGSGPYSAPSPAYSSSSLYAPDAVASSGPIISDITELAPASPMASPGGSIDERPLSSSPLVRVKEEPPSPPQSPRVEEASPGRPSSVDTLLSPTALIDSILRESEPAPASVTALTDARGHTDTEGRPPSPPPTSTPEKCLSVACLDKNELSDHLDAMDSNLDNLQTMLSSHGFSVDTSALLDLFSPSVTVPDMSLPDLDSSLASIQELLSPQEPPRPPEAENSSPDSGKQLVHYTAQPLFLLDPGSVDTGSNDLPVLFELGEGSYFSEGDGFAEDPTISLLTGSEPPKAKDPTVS
Sequence of CRX (O43186 whole entry): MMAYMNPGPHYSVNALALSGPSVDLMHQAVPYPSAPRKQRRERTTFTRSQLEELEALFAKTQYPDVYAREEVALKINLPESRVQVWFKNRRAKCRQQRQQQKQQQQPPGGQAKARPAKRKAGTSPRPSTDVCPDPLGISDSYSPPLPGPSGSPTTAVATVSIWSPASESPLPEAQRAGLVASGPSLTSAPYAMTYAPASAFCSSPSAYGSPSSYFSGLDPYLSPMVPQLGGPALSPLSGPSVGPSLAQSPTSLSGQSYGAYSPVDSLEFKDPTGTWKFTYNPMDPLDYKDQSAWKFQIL
Sequence of ETV6 (P41212 whole entry): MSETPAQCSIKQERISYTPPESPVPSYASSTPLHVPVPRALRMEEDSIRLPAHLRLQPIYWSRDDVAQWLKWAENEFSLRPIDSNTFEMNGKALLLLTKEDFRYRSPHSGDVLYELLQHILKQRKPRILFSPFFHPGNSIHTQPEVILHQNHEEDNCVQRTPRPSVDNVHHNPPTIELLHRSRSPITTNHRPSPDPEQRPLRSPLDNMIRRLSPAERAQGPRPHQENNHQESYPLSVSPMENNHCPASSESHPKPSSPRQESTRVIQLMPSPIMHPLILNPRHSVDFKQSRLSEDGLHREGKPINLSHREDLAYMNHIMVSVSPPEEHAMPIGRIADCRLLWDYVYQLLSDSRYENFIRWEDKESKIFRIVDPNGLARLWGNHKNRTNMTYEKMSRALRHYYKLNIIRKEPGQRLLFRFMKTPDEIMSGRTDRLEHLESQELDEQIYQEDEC

On to CTACTA, for which the binding signal in experiment [1] is 1.27 fold enrichment (6-mer frequency, TF over GST control); in [2], 1.31 fold enrichment (6-mer frequency, TF over GST control); in [3], 1.43 fold enrichment (6-mer frequency, TF over GST control); in experiment [4], 1.4 fold enrichment (6-mer frequency, TF over GST control); in [5], 1.29 fold enrichment (6-mer frequency, TF over GST control); in [6], 1.37 fold enrichment (6-mer frequency, TF over GST control). Moreover, the binding signal in [7] is 1.23 fold enrichment (6-mer frequency, TF over GST control); in [8], 1.35 fold enrichment (6-mer frequency, TF over GST control); in [9] it was 1.36 fold enrichment (6-mer frequency, TF over GST control); in [10], 1.18 fold enrichment (6-mer frequency, TF over GST control); in experiment [11], 1.35 fold enrichment (6-mer frequency, TF over GST control); in experiment [12], 1.29 fold enrichment (6-mer frequency, TF over GST control). The binding signal in [13] is 1.26 fold enrichment (6-mer frequency, TF over GST control); in [14], 1.28 fold enrichment (6-mer frequency, TF over GST control); in experiment [15], 1.44 fold enrichment (6-mer frequency, TF over GST control); in [16], 1.24 fold enrichment (6-mer frequency, TF over GST control); in experiment [17], 1.23 fold enrichment (6-mer frequency, TF over GST control); in experiment [18], 1.46 fold enrichment (6-mer frequency, TF over GST control).

Values taken from PMC7862700, “An all-to-all approach to the identification of sequence-specific readers for epigenetic DNA modifications on cytosine”.
